Activity calls are given as the source filed them. Rule for the calls: active = hit-call score of the fitted dose curve at least 0.9, where 1 is the maximum; inactive = score below 0.9.

Experiment [1] can be described thus: CEETOX_H295R_ESTRADIOL: CeeTox H295R High-throughput Steroidogenesis Assay for Estradiol (AID 2283440).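 Note: estradiol secreted into medium quantified by LC-MS/MS after dansyl derivatisation.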 The following applies: actives raise or lower the signal. The gist of the method:
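H295R cells pre-stimulated 48 h with 10 uM forskolin, then exposed 48 h to chemical in 0.1% DMSO. Medium estradiol quantified by MTBE extraction, dansyl derivatisation and HPLC-MS/MS; bidirectional fit versus DMSO; MTT viability required >/=70%.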

Experiment [2] in a line: CEETOX_H295R_ESTRONE: CeeTox H295R High-throughput Steroidogenesis Assay for Estrone (AID 2283441).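 Note: estrone secreted into medium measured by LC-MS/MS after dansyl derivatization.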 The following applies: actives raise or lower the signal. In a few lines:
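H295R cells; 48 h forskolin (10 uM) prestimulation; 48 h compound exposure, 0.1% DMSO final. Medium estrone: MTBE extraction, dansyl derivatization, HPLC-MS/MS. Bidirectional fit vs DMSO.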

Read-out in experiment [3]: Tumor necrosis factor receptor superfamily member 6 (Homo sapiens) (UniProt P25445)
As to the kind of experiment: LTEA_HepaRG_FAS: Life Technologies and Expression Analysis (LTEA) Assay for Fas cell surface death receptor (FAS) using HepaRG (AID 2283447). As to conditions: mRNA level, 48 h; actives raise or lower the signal. In a few lines:
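FAS transcript level was measured by TaqMan qRT-PCR against three housekeeping genes after 48 h chemical exposure. Cells were HepaRG, 0.5% DMSO vehicle, with a top concentration of 100 uM and half-log dilutions over eight points, in duplicate.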

Read-out in experiment [4]: Cyclin D2 (CCND2), CCND2 (gene 894)
The experiment in a line: LTEA_HepaRG_CCND2: Life Technologies and Expression Analysis (LTEA) Assay for Cyclin D2 (CCND2) using HepaRG (AID 2283449). The following applies: mRNA level, 48 h; actives raise or lower the signal. In a few lines: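 Read-out is CCND2 mRNA level measured by qRT-PCR in human HepaRG liver cells and normalised to three housekeeping genes. Chemicals were applied for 48 h at up to 100 uM, with gain or loss fitted relative to 0.5% DMSO.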

Read-out in experiment [5]: Cyclin Dependent Kinase Inhibitor 1A (CDKN1A), CDKN1A (gene 1026)
As to the kind of experiment: LTEA_HepaRG_CDKN1A: Life Technologies and Expression Analysis (LTEA) Assay for Cyclin Dependent Kinase Inhibitor 1A (CDKN1A) using HepaRG (AID 2283450). As to conditions: mRNA level, 48 h; actives raise or lower the signal. In a few lines: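 Differentiated HepaRG cells in serum-free induction medium, exposed 48 h in duplicate to eight half-log concentrations up to 100 uM in 0.5% DMSO. mRNA measured by TaqMan qRT-PCR, normalized to ACTB, GAPDH, POLR2A; bidirectional fit versus DMSO.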

Read-out in experiment [6]: Cyclin D1 (CCND1), CCND1 (gene 595)
The experiment in a line: LTEA_HepaRG_CCND1: Life Technologies and Expression Analysis (LTEA) Assay for Cyclin D1 (CCND1) using HepaRG (AID 2283451). As to conditions: mRNA level, 48 h; actives raise or lower the signal. In a few lines:
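Differentiated HepaRG cells exposed 48 h in serum-free induction medium to eight half-log concentrations from 100 uM top, 0.5% DMSO, duplicates. CCND1 mRNA measured by Fluidigm TaqMan qRT-PCR, normalised to ACTB, GAPDH, POLR2A; bidirectional fit.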

Read-out in experiment [7]: catalase (CAT), CAT (gene 847)
As to the kind of experiment: LTEA_HepaRG_CAT: Life Technologies and Expression Analysis (LTEA) Assay for catalase (CAT) using HepaRG (AID 2283452). As to conditions: mRNA level, 48 h; actives raise or lower the signal. In a few lines: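 Expression of CAT was quantified by TaqMan qRT-PCR with ACTB/GAPDH/POLR2A normalization after 48 h chemical exposure of HepaRG. Eight-point half-log series, top 100 uM, in 0.5% DMSO; gain or loss fitted against vehicle.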

Read-out in experiment [8]: flavin-containing dimethylaniline monooxygenases 3 (FMO3), FMO3 (gene 2328)
The experiment in a line: LTEA_HepaRG_FMO3: Life Technologies and Expression Analysis (LTEA) Assay for flavin-containing dimethylaniline monooxygenases 3 (FMO3) using HepaRG (AID 2283453). The following applies: mRNA level, 48 h; actives raise or lower the signal. In a few lines: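 HepaRG, 48 h exposure, 8-pt half-log series from 100 uM, 0.5% DMSO vehicle, duplicates; FMO3 transcript by Fluidigm TaqMan qRT-PCR, housekeeping-normalized; gain/loss fit vs DMSO.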

Read-out in experiment [9]: Cytochrome P450 (CYP1A1), CYP1A1 (gene 1543)
The experiment in a line: LTEA_HepaRG_CYP1A1: Life Technologies and Expression Analysis (LTEA) Assay for Cytochrome P450 (CYP1A1) using HepaRG (AID 2283454). The following applies: mRNA level, 48 h; actives raise or lower the signal. The gist of the method: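 Differentiated human HepaRG cells, after 48 h plating, exposed in duplicate for 48 h in serum-free induction medium to 8 half-log concentrations up to 100 uM in 0.5% DMSO. CYP1A1 mRNA by qRT-PCR, normalized to ACTB/GAPDH/POLR2A; bidirectional fit versus DMSO.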

Read-out in experiment [10]: CFLAR gene, CFLAR (gene 8837)
The experiment in a line: LTEA_HepaRG_CFLAR: Life Technologies and Expression Analysis (LTEA) Assay for CFLAR gene using HepaRG (AID 2283455). As to conditions: mRNA level, 48 h; actives raise or lower the signal. In a few lines:
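HepaRG, 48 h exposure, 8-pt conc-response (100 uM top, half-log), 0.5% DMSO vehicle, duplicates. CFLAR expression by qRT-PCR; ACTB/GAPDH/POLR2A normalization; gain or loss fit vs DMSO baseline.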

Read-out in experiment [11]: Forkhead box O1 (FOXO1), FOXO1 (gene 2308)
As to the kind of experiment: LTEA_HepaRG_FOXO1: Life Technologies and Expression Analysis (LTEA) Assay for Forkhead box O1 (FOXO1) using HepaRG (AID 2283456). The following applies: mRNA level, 48 h; actives raise or lower the signal. In a few lines:
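Readout is FOXO1 transcript level by multiplexed qRT-PCR against three housekeeping genes, curve-fitted in both directions relative to 0.5% DMSO vehicle. Human HepaRG cultures received chemicals for 48 h, up to 100 uM in half-log steps.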

Read-out in experiment [12]: growth arrest and DNA damage 45 (GADD45A), GADD45A (gene 1647)
The experiment in a line: LTEA_HepaRG_GADD45A: Life Technologies and Expression Analysis (LTEA) Assay for growth arrest and DNA damage 45 (GADD45A) using HepaRG (AID 2283458). As to conditions: mRNA level, 48 h; actives raise or lower the signal. The gist of the method:
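Differentiated HepaRG cells were exposed in duplicate for 48 h in serum-free induction medium to 8-point half-log concentrations up to 100 uM in 0.5% DMSO. GADD45A mRNA was measured by TaqMan qRT-PCR, normalized to ACTB, GAPDH and POLR2A, with bidirectional fitting versus DMSO.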

Read-out in experiment [13]: Forkhead box O3 (FOXO3), FOXO3 (gene 2309)
The experiment in a line: LTEA_HepaRG_FOXO3: Life Technologies and Expression Analysis (LTEA) Assay for Forkhead box O3 (FOXO3) using HepaRG (AID 2283459). The following applies: mRNA level, 48 h; actives raise or lower the signal. In a few lines: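 HepaRG, 48 h post-dose; 8 conc., half-log from 100 uM, 0.5% DMSO, duplicates; serum-free induction medium. Readout: FOXO3 mRNA, TaqMan qRT-PCR, housekeeping-normalized. Bidirectional curve fit vs DMSO baseline.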

Read-out in experiment [14]: ABC Transporter (ABCB1), ABCB1 (gene 5243)
As to the kind of experiment: LTEA_HepaRG_ABCB1: Life Technologies and Expression Analysis (LTEA) Assay for ABC Transporter (ABCB1) using HepaRG (AID 2283460). As to conditions: mRNA level, 48 h; actives raise or lower the signal. In a few lines:
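Expression of ABCB1 was quantified by qRT-PCR against three housekeeping genes after human HepaRG cultures received test chemicals for 48 hours. Concentrations spanned eight half-log steps topping at 100 uM in 0.5% DMSO; gain or loss of signal was fitted relative to vehicle.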

Read-out in experiment [15]: growth arrest and DNA damage 45 (GADD45B), GADD45B (gene 4616)
As to the kind of experiment: LTEA_HepaRG_GADD45B: Life Technologies and Expression Analysis (LTEA) Assay for growth arrest and DNA damage 45 (GADD45B) using HepaRG (AID 2283461). The following applies: mRNA level, 48 h; actives raise or lower the signal. The gist of the method:
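Differentiated human HepaRG cells in serum-free induction medium exposed 48 h in duplicate to eight concentrations, top 100 uM, half-log steps, 0.5% DMSO. GADD45B mRNA by TaqMan qRT-PCR, normalized to ACTB, GAPDH, POLR2A; bidirectional fit versus DMSO.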

Read-out in experiment [16]: ABC Transporter (ABCC3), ABCC3 (gene 8714)
The experiment in a line: LTEA_HepaRG_ABCC3: Life Technologies and Expression Analysis (LTEA) Assay for ABC Transporter (ABCC3) using HepaRG (AID 2283462). The following applies: mRNA level, 48 h; actives raise or lower the signal. In a few lines: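 Differentiated human HepaRG cells exposed 48 h in serum-free induction medium, 0.5% DMSO vehicle, 8-point half-log series to 100 uM in duplicate. ABCC3 mRNA by qRT-PCR, normalised to ACTB, GAPDH, POLR2A; bidirectional fit vs DMSO.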

The nature of experiment [17]: CEETOX_H295R_PROG: CeeTox H295R High-throughput Steroidogenesis Assay for Progesterone (PROG) (AID 2283442).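 For AC50: human H295R adrenal cells primed with 10 µM forskolin before dosing.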 As to conditions: actives raise or lower the signal. In a few lines:
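H295R adrenal cells prestimulated 48 h with 10 uM forskolin, then exposed 48 h to test chemical in 0.1% DMSO. Progesterone in medium quantified by HPLC-MS/MS after MTBE extraction; viability checked by MTT in same wells.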

A short description of experiment [18]: CEETOX_H295R_TESTO: CeeTox H295R High-throughput Steroidogenesis Assay for Testosterone (TESTO) (AID 2283457).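 For AC50: cells exposed to chemicals for 48 h before medium collection.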 The following applies: actives raise or lower the signal. The gist of the method:
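H295R adrenal cells, passage ≤10, exposed to chemicals for 48 h. Testosterone in medium measured by MTBE extraction and HPLC-MS/MS against a 7-point standard curve. Bidirectional fit versus DMSO; MTT viability checked in the same wells.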

Read-out in experiment [19]: Fatty acid synthase (Homo sapiens) (UniProt P49327)
As to the kind of experiment: LTEA_HepaRG_FASN: Life Technologies and Expression Analysis (LTEA) Assay for Fatty Acid Synthase (FASN) using HepaRG (AID 2283448). The following applies: mRNA level, 48 h; actives raise or lower the signal. The gist of the method: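 Differentiated human HepaRG cells were exposed for 48 h in serum-free induction medium to eight half-log concentrations up to 100 uM in 0.5% DMSO, in duplicate. FASN mRNA was quantified by TaqMan qRT-PCR, normalized to ACTB/GAPDH/POLR2A, and fitted bidirectionally against DMSO.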

Fatty acid synthase (Homo sapiens), sequence (P49327 whole entry, looked up): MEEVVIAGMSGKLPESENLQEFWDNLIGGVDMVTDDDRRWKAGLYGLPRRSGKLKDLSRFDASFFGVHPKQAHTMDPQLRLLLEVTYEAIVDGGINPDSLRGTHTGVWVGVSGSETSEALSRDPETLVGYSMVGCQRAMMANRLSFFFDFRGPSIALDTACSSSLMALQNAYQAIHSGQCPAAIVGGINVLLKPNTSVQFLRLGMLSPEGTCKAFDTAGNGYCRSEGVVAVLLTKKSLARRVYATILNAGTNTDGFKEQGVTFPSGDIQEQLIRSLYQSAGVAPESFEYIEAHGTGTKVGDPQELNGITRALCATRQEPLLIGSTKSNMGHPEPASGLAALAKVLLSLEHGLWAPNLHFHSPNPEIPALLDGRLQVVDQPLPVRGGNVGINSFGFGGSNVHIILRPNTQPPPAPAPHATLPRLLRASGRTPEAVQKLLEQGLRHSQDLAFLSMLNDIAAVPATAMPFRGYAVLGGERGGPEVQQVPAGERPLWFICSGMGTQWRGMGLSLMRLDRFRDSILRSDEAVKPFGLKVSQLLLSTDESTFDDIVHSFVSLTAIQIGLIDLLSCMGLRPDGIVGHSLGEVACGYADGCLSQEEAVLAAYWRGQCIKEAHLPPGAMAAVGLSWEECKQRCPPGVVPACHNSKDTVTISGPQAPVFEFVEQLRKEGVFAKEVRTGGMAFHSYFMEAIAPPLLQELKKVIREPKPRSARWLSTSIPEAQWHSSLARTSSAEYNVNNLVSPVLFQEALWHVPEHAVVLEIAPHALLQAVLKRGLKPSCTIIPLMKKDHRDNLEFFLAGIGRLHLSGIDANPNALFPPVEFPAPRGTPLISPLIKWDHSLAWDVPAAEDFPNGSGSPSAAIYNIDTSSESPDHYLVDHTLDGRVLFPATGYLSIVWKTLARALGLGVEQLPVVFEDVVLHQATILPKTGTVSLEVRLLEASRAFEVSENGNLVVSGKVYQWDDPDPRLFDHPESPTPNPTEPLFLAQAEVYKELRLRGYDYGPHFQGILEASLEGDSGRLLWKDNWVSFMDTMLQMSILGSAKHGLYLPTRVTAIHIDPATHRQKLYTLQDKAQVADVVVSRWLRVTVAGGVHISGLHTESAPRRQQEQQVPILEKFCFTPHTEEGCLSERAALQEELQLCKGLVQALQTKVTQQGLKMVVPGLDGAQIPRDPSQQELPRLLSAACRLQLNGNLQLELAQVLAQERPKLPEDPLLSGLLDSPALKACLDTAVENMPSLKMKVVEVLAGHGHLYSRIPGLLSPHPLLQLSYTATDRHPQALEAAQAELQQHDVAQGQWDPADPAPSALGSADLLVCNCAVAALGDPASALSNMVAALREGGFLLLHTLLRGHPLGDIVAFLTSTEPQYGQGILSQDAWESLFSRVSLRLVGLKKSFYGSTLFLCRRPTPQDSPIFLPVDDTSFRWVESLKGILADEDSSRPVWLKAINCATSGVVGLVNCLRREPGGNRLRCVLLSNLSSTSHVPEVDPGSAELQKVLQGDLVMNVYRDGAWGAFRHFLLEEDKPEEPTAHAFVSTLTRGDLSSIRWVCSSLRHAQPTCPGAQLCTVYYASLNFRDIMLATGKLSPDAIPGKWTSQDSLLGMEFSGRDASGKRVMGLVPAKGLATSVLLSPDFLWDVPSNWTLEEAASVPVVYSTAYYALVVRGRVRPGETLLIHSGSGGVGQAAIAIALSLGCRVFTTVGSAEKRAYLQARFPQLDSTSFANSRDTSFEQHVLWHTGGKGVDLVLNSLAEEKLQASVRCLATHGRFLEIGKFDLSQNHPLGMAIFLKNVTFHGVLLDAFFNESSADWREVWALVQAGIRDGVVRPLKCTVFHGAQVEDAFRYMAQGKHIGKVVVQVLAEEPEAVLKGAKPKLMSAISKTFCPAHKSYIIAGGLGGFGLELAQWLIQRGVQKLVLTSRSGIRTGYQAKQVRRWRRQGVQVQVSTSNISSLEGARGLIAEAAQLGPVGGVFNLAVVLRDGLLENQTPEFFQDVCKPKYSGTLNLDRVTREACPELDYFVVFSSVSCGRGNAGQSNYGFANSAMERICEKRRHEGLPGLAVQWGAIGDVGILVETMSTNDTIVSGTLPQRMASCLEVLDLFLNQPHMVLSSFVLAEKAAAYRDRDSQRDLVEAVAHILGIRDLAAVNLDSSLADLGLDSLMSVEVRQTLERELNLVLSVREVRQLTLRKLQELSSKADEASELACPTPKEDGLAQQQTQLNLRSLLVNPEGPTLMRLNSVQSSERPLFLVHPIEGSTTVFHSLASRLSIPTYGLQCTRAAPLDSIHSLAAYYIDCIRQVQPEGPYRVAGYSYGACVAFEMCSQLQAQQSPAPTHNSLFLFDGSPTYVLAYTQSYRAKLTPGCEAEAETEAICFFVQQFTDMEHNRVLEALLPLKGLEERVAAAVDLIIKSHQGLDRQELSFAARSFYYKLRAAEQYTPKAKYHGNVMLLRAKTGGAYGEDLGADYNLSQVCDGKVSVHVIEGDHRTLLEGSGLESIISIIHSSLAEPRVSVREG

With `Cc1ccc(N)cc1N`, the outcome in experiment [1], in experiment [2], in experiment [3], in experiment [4], in experiment [5] and in experiment [6] was inactive. Besides, the outcome in experiment [7], in experiment [8], in experiment [10], in experiment [11], in experiment [12] and in [13] was inactive. In addition, the result in experiment [14], in experiment [15] and in experiment [16] was inactive. Also, the AC50 in experiment [9] is 21.6 µM (active).

As to `c1ccc(OP(Oc2ccccc2)Oc2ccccc2)cc1`, the compound was called inactive in experiment [1], in experiment [2], in experiment [17], in [3], in experiment [4] and in experiment [5]. Moreover, the result in [6], in experiment [7], in experiment [8], in experiment [10], in experiment [11] and in experiment [12] was inactive. In addition, the call in experiment [13], in [14], in [15] and in [16] was inactive. The AC50 in experiment [9] was 77.3 µM (active).

Turning to `CC(=O)c1ccc(-c2ccccc2)cc1`, the outcome in experiment [17] was inactive. Moreover, the AC50 in experiment [18] is 19.1 µM (active).

Turning to `Nc1ccc([N+](=O)[O-])cc1Cl`, the outcome in experiment [17] and in experiment [18] was inactive.

For the compound `ClC(Cl)=C(c1ccc(Cl)cc1)c1ccccc1Cl`, the call in experiment [1], in experiment [2], in [17] and in [18] was inactive.

On to `CCCCc1ccccc1`, for which the compound was classed as inactive in [3], in [19], in experiment [4], in experiment [5], in [6] and in experiment [7]. For the same compound, the compound was classed as inactive in experiment [8], in experiment [10], in [11], in [12], in experiment [13] and in experiment [14]. In addition, the compound was classed as inactive in experiment [15] and in [16]. Moreover, the half-maximal activity concentration (AC50) in experiment [9] was 75.6 µM (active).

Turning to `CCOP(=S)(OCC)SCn1nnc2ccccc2c1=O`, the result in experiment [1] and in [2] was inactive. Moreover, in [17], the AC50 is 8.4 µM (active).

Take `Cc1ccc(O)cc1C`: the compound was classed as inactive in [1], in experiment [2], in experiment [17], in experiment [3], in [4] and in experiment [5]. For the same compound, the compound was called inactive in [6], in experiment [7], in [8], in experiment [10], in experiment [11] and in experiment [12]. Further, the result in experiment [13], in [15] and in [16] was inactive.

Consider `Oc1ccc(I)cc1`, for which the outcome in experiment [1] and in [2] was inactive. Also, the AC50 in experiment [17] is 17 µM (active).

Source of the values: PubChem BioAssay (EPA / NIEHS).
